Test results reported in the supplement of paper PMC12669032.

How the values were obtained:
Experiment in all cases: growth AUC relative to DMSO control (median of replicates) (fraction); higher = more growth (less inhibition), active = hit call of the paper
Conditions in all cases: 20 µM; 24 h;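 active = AUC reduced over 20% with Padj below 0.05 in at least 2 of 3 replicates; inactive = otherwise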
Akkermansia muciniphila = tested on: Akkermansia muciniphila
How it was run: (§1)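 Area under the growth curve was normalised to the plate median of solvent-only wells, except on the industrial chemical plate, where row and column medians were used. Curves came from gut bacterial monocultures grown anaerobically at 37 °C in mGAM with 20 µM compound (1% DMSO), starting at OD600 0.05 and read at OD600 every hour for 24 h. The minimum OD of each curve was set to 0, and values are medians of three biological replicates grown on separate days.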

Bacteroides caccae = tested on: Bacteroides caccae
How it was run: as §1

Bacteroides clarus = tested on: Bacteroides clarus
How it was run: as §1

Bacteroides dorei = tested on: Bacteroides dorei
How it was run: as §1

Bacteroides stercoris = tested on: Bacteroides stercoris
How it was run: as §1

[1] = tested on: Bacteroides thetaiotaomicron
How it was run: as §1

Bacteroides uniformis = tested on: Bacteroides uniformis
How it was run: as §1

[2] = tested on: Bifidobacterium longum subsp. longum
How it was run: as §1

Clostridium difficile = tested on: Clostridium difficile
How it was run: as §1

Collinsella aerofaciens = tested on: Collinsella aerofaciens
How it was run: as §1

Measured: growth AUC

Nc1ccc(Cl)cc1
inactive: Akkermansia muciniphila 1.01 | Bacteroides caccae 1.03 | Bacteroides clarus 1.02 | Bacteroides dorei 1 | Bacteroides stercoris 1.03 | [1] 1.05 | Bacteroides uniformis 1.02 | [2] 1.04 | Clostridium difficile 1 | Collinsella aerofaciens 0.972

O=c1oc2ccccc2c(O)c1C(CC(O)c1ccc(-c2ccc(Br)cc2)cc1)c1ccccc1 (stereo not given)
active: Bacteroides caccae 0.438 | Bacteroides clarus 0.279 | Bacteroides dorei 0.563 | Bacteroides stercoris 0.00869 | [1] 0.733 | Bacteroides uniformis 0.703 | [2] 0.747 | Clostridium difficile 0.327
inactive: Akkermansia muciniphila 1 | Collinsella aerofaciens 0.941

CCOP(=S)(OCC)Oc1cc(C)nc(C(C)C)n1
inactive: Akkermansia muciniphila 1.04 | Bacteroides caccae 1.02 | Bacteroides clarus 1 | Bacteroides dorei 1.03 | Bacteroides stercoris 0.972 | [1] 1.01 | Bacteroides uniformis 1.02 | [2] 0.972 | Clostridium difficile 1.02 | Collinsella aerofaciens 0.986

O=C(O)C(Cl)Cl
inactive: Akkermansia muciniphila 0.875 | Bacteroides caccae 0.977 | Bacteroides clarus 0.966 | Bacteroides dorei 1.02 | Bacteroides stercoris 0.994 | [1] 0.999 | Bacteroides uniformis 1.01 | [2] 1.01 | Clostridium difficile 1 | Collinsella aerofaciens 0.981

Clc1ccc(C(c2ccc(Cl)cc2)C(Cl)(Cl)Cl)cc1
active: Bacteroides clarus 0.763 | Bacteroides stercoris 0.127 | Bacteroides uniformis 0.798
inactive: Akkermansia muciniphila 1.1 | Bacteroides caccae 0.934 | Bacteroides dorei 0.955 | [1] 0.866 | [2] 0.886 | Clostridium difficile 0.943 | Collinsella aerofaciens 0.869

Nc1c(Cl)cc([N+](=O)[O-])cc1Cl
inactive: Akkermansia muciniphila 0.958 | Bacteroides caccae 0.927 | Bacteroides clarus 0.973 | Bacteroides dorei 0.967 | Bacteroides stercoris 0.875 | [1] 0.986 | Bacteroides uniformis 1.05 | [2] 1.07 | Clostridium difficile 1 | Collinsella aerofaciens 0.897

CNC(=O)Oc1cccc2c1OC(C)(C)C2O (stereo not given)
inactive: Akkermansia muciniphila 1.07 | Bacteroides caccae 1.01 | Bacteroides clarus 1.04 | Bacteroides dorei 1.02 | Bacteroides stercoris 1.06 | [1] 1.01 | Bacteroides uniformis 0.998 | [2] 0.967 | Clostridium difficile 1.03 | Collinsella aerofaciens 1.01

c1cc2ccc3cccc4ccc(c1)c2c34
inactive: Akkermansia muciniphila 0.918 | Bacteroides caccae 0.992 | Bacteroides clarus 1 | Bacteroides dorei 0.997 | Bacteroides stercoris 1.01 | [1] 0.997 | Bacteroides uniformis 1.02 | [2] 0.948 | Clostridium difficile 0.959 | Collinsella aerofaciens 0.946

O=C(O)COc1ccc(Cl)cc1Cl
inactive: Akkermansia muciniphila 0.866 | Bacteroides caccae 1.03 | Bacteroides clarus 0.979 | Bacteroides dorei 0.996 | Bacteroides stercoris 0.986 | [1] 1 | Bacteroides uniformis 0.998 | [2] 1 | Clostridium difficile 1.02 | Collinsella aerofaciens 0.988

C=CCNC(=O)c1c([Si](C)(C)C)sc(C)c1C
inactive: Akkermansia muciniphila 0.751 | Bacteroides caccae 0.964 | Bacteroides clarus 0.973 | Bacteroides dorei 0.978 | Bacteroides stercoris 0.961 | [1] 0.96 | Bacteroides uniformis 0.973 | [2] 0.966 | Clostridium difficile 0.968 | Collinsella aerofaciens 0.981

O=C(NC(=O)c1c(F)cccc1F)Nc1cc(Cl)c(Oc2ncc(C(F)(F)F)cc2Cl)c(Cl)c1
inactive: Akkermansia muciniphila 1.02 | Bacteroides caccae 0.996 | Bacteroides clarus 0.997 | Bacteroides dorei 0.988 | Bacteroides stercoris 1.07 | [1] 1.03 | Bacteroides uniformis 0.977 | [2] 1.14 | Clostridium difficile 1 | Collinsella aerofaciens 1.11

CC(C)N(C(=O)CCl)c1ccccc1
active: Akkermansia muciniphila 0.256
inactive: Bacteroides caccae 1.02 | Bacteroides clarus 0.969 | Bacteroides dorei 1.01 | Bacteroides stercoris 0.978 | [1] 0.933 | Bacteroides uniformis 0.96 | [2] 0.946 | Clostridium difficile 0.965 | Collinsella aerofaciens 1.05

CCOP(=O)(OCC)OCC
inactive: Akkermansia muciniphila 1.06 | Bacteroides caccae 0.991 | Bacteroides clarus 1.03 | Bacteroides dorei 0.972 | Bacteroides stercoris 1.03 | [1] 1.02 | Bacteroides uniformis 1.03 | [2] 0.971 | Clostridium difficile 0.989 | Collinsella aerofaciens 0.967

CC1(C)C(C(=O)OC(C#N)c2cccc(Oc3ccccc3)c2)C1(C)C (stereo not given)
inactive: Akkermansia muciniphila 0.879 | Bacteroides caccae 0.995 | Bacteroides clarus 0.991 | Bacteroides dorei 0.996 | Bacteroides stercoris 0.946 | [1] 0.986 | Bacteroides uniformis 1.01 | [2] 0.951 | Clostridium difficile 1.01 | Collinsella aerofaciens 0.995

CCOCCN(C(=O)CCl)C(=C(C)C)c1ccccc1
inactive: Akkermansia muciniphila 0.903 | Bacteroides caccae 1.01 | Bacteroides clarus 0.998 | Bacteroides dorei 1 | Bacteroides stercoris 0.967 | [1] 0.937 | Bacteroides uniformis 0.944 | [2] 1.04 | Clostridium difficile 0.954 | Collinsella aerofaciens 1.02

CNC(=O)O/N=C(\C)C(C)S(C)=O (stereo not given)
inactive: Akkermansia muciniphila 0.963 | Bacteroides caccae 0.997 | Bacteroides clarus 0.976 | Bacteroides dorei 0.996 | Bacteroides stercoris 1 | [1] 0.983 | Bacteroides uniformis 0.997 | [2] 0.996 | Clostridium difficile 1 | Collinsella aerofaciens 0.995

CCOP(=S)(OCC)Oc1cc(Cl)c(Br)cc1Cl
inactive: Akkermansia muciniphila 0.917 | Bacteroides caccae 0.936 | Bacteroides clarus 0.94 | Bacteroides dorei 1.02 | Bacteroides stercoris 0.953 | [1] 0.979 | Bacteroides uniformis 0.966 | [2] 0.954 | Clostridium difficile 0.977 | Collinsella aerofaciens 0.98

N#Cc1nn(-c2c(Cl)cc(C(F)(F)F)cc2Cl)c(N)c1S(=O)C(F)(F)F (stereo not given)
inactive: Akkermansia muciniphila 1.07 | Bacteroides caccae 0.964 | Bacteroides clarus 0.881 | Bacteroides dorei 0.897 | Bacteroides stercoris 0.95 | [1] 0.986 | Bacteroides uniformis 0.895 | [2] 0.951 | Clostridium difficile 0.966 | Collinsella aerofaciens 1.04

CCOP(=S)(OCC)Oc1cc(C)nc(N(CC)CC)n1
inactive: Akkermansia muciniphila 1.03 | Bacteroides caccae 0.926 | Bacteroides clarus 0.979 | Bacteroides dorei 0.976 | Bacteroides stercoris 0.938 | [1] 0.961 | Bacteroides uniformis 0.943 | [2] 1.01 | Clostridium difficile 1 | Collinsella aerofaciens 0.994

CCSC(=O)N(CC)C1CCCCC1
inactive: Akkermansia muciniphila 0.936 | Bacteroides caccae 0.998 | Bacteroides clarus 0.974 | Bacteroides dorei 1.02 | Bacteroides stercoris 1.06 | [1] 1.01 | Bacteroides uniformis 1.01 | [2] 1.01 | Clostridium difficile 1.01 | Collinsella aerofaciens 1.09

COC(=O)NCc1cc(/C(C)=N/OCc2cccc(C)n2)ccc1Cl
inactive: Akkermansia muciniphila 1.06 | Bacteroides caccae 0.965 | Bacteroides clarus 0.947 | Bacteroides dorei 0.946 | Bacteroides stercoris 0.972 | [1] 0.944 | Bacteroides uniformis 0.808 | [2] 0.981 | Clostridium difficile 0.956 | Collinsella aerofaciens 1.01

Cc1ccc(NC(=O)N(C)C)cc1Cl
inactive: Akkermansia muciniphila 0.946 | Bacteroides caccae 1.04 | Bacteroides clarus 0.989 | Bacteroides dorei 1.01 | Bacteroides stercoris 0.954 | [1] 1 | Bacteroides uniformis 0.976 | [2] 0.827 | Clostridium difficile 1.01 | Collinsella aerofaciens 0.989

CCOP(=S)(OCC)Oc1cc(Cl)c(SC)cc1Cl
inactive: Akkermansia muciniphila 1.01 | Bacteroides caccae 0.997 | Bacteroides clarus 0.979 | Bacteroides dorei 0.999 | Bacteroides stercoris 1.11 | [1] 0.992 | Bacteroides uniformis 0.989 | [2] 0.981 | Clostridium difficile 1.05 | Collinsella aerofaciens 1.01

CC(C)(C)C(O)C(Oc1ccc(-c2ccccc2)cc1)n1cncn1 (mixture of isomers)
inactive: Akkermansia muciniphila 1.01 | Bacteroides caccae 0.919 | Bacteroides clarus 0.874 | Bacteroides dorei 0.926 | Bacteroides stercoris 1.11 | [1] 0.938 | Bacteroides uniformis 0.899 | [2] 0.847 | Clostridium difficile 0.924 | Collinsella aerofaciens 0.995

CCCCN(CC)c1c([N+](=O)[O-])cc(C(F)(F)F)cc1[N+](=O)[O-]
inactive: Akkermansia muciniphila 0.993 | Bacteroides caccae 1 | Bacteroides clarus 0.964 | Bacteroides dorei 1.01 | Bacteroides stercoris 1 | [1] 1.02 | Bacteroides uniformis 0.99 | [2] 1.01 | Clostridium difficile 1.11 | Collinsella aerofaciens 1.04

OC(Cc1ccccc1Cl)(Cn1cncn1)C1(Cl)CC1 (stereo not given)
inactive: Akkermansia muciniphila 0.867 | Bacteroides caccae 0.974 | Bacteroides clarus 0.963 | Bacteroides dorei 1.01 | Bacteroides stercoris 0.966 | [1] 0.985 | Bacteroides uniformis 0.971 | [2] 1.01 | Clostridium difficile 0.958 | Collinsella aerofaciens 0.953

Nc1cc(Cl)ccc1Cl
inactive: Akkermansia muciniphila 1.03 | Bacteroides caccae 0.993 | Bacteroides clarus 1.05 | Bacteroides dorei 1.04 | Bacteroides stercoris 1.25 | [1] 1.03 | Bacteroides uniformis 1.03 | [2] 0.992 | Clostridium difficile 1 | Collinsella aerofaciens 1.01

COc1nc(C)nc(NC(=O)NS(=O)(=O)c2ccccc2CCC(F)(F)F)n1
inactive: Akkermansia muciniphila 0.874 | Bacteroides caccae 0.985 | Bacteroides clarus 1.01 | Bacteroides dorei 0.992 | Bacteroides stercoris 0.978 | [1] 0.948 | Bacteroides uniformis 0.978 | [2] 0.966 | Clostridium difficile 0.992 | Collinsella aerofaciens 0.966
